{
  "source": "PubChem BioAssay AID2662",
  "about": "(National Center for Advancing Translational Sciences (NCATS), 2010)",
  "note": "Among all 290,000 compounds or so, about 110 (0.038%) were called active. About 3% were inconclusive and are not listed. The call rests on the fitted dose curve; in most records, active means well fitted inhibition curve with a large enough effect in the polarisation, with a control signal flat (not every such curve was filed as active); inconclusive means small, poorly fitted or top-dose-only effect, or effect the other way, or a change in a side signal; inactive means no such curve, though single readings can be large or run the other way; the % refers to the polarisation. Shown is part of a subset that was picked to be rich in actives. A call without a number means that no potency is given here. Potency means the concentration at half of the fitted maximal effect.",
  "data": [
    {"biological_target": "Histone-lysine N-methyltransferase 2A (Homo sapiens) (UniProt Q03164)", "sequence (Q03164 whole entry, looked up, the tested form may be a part)": "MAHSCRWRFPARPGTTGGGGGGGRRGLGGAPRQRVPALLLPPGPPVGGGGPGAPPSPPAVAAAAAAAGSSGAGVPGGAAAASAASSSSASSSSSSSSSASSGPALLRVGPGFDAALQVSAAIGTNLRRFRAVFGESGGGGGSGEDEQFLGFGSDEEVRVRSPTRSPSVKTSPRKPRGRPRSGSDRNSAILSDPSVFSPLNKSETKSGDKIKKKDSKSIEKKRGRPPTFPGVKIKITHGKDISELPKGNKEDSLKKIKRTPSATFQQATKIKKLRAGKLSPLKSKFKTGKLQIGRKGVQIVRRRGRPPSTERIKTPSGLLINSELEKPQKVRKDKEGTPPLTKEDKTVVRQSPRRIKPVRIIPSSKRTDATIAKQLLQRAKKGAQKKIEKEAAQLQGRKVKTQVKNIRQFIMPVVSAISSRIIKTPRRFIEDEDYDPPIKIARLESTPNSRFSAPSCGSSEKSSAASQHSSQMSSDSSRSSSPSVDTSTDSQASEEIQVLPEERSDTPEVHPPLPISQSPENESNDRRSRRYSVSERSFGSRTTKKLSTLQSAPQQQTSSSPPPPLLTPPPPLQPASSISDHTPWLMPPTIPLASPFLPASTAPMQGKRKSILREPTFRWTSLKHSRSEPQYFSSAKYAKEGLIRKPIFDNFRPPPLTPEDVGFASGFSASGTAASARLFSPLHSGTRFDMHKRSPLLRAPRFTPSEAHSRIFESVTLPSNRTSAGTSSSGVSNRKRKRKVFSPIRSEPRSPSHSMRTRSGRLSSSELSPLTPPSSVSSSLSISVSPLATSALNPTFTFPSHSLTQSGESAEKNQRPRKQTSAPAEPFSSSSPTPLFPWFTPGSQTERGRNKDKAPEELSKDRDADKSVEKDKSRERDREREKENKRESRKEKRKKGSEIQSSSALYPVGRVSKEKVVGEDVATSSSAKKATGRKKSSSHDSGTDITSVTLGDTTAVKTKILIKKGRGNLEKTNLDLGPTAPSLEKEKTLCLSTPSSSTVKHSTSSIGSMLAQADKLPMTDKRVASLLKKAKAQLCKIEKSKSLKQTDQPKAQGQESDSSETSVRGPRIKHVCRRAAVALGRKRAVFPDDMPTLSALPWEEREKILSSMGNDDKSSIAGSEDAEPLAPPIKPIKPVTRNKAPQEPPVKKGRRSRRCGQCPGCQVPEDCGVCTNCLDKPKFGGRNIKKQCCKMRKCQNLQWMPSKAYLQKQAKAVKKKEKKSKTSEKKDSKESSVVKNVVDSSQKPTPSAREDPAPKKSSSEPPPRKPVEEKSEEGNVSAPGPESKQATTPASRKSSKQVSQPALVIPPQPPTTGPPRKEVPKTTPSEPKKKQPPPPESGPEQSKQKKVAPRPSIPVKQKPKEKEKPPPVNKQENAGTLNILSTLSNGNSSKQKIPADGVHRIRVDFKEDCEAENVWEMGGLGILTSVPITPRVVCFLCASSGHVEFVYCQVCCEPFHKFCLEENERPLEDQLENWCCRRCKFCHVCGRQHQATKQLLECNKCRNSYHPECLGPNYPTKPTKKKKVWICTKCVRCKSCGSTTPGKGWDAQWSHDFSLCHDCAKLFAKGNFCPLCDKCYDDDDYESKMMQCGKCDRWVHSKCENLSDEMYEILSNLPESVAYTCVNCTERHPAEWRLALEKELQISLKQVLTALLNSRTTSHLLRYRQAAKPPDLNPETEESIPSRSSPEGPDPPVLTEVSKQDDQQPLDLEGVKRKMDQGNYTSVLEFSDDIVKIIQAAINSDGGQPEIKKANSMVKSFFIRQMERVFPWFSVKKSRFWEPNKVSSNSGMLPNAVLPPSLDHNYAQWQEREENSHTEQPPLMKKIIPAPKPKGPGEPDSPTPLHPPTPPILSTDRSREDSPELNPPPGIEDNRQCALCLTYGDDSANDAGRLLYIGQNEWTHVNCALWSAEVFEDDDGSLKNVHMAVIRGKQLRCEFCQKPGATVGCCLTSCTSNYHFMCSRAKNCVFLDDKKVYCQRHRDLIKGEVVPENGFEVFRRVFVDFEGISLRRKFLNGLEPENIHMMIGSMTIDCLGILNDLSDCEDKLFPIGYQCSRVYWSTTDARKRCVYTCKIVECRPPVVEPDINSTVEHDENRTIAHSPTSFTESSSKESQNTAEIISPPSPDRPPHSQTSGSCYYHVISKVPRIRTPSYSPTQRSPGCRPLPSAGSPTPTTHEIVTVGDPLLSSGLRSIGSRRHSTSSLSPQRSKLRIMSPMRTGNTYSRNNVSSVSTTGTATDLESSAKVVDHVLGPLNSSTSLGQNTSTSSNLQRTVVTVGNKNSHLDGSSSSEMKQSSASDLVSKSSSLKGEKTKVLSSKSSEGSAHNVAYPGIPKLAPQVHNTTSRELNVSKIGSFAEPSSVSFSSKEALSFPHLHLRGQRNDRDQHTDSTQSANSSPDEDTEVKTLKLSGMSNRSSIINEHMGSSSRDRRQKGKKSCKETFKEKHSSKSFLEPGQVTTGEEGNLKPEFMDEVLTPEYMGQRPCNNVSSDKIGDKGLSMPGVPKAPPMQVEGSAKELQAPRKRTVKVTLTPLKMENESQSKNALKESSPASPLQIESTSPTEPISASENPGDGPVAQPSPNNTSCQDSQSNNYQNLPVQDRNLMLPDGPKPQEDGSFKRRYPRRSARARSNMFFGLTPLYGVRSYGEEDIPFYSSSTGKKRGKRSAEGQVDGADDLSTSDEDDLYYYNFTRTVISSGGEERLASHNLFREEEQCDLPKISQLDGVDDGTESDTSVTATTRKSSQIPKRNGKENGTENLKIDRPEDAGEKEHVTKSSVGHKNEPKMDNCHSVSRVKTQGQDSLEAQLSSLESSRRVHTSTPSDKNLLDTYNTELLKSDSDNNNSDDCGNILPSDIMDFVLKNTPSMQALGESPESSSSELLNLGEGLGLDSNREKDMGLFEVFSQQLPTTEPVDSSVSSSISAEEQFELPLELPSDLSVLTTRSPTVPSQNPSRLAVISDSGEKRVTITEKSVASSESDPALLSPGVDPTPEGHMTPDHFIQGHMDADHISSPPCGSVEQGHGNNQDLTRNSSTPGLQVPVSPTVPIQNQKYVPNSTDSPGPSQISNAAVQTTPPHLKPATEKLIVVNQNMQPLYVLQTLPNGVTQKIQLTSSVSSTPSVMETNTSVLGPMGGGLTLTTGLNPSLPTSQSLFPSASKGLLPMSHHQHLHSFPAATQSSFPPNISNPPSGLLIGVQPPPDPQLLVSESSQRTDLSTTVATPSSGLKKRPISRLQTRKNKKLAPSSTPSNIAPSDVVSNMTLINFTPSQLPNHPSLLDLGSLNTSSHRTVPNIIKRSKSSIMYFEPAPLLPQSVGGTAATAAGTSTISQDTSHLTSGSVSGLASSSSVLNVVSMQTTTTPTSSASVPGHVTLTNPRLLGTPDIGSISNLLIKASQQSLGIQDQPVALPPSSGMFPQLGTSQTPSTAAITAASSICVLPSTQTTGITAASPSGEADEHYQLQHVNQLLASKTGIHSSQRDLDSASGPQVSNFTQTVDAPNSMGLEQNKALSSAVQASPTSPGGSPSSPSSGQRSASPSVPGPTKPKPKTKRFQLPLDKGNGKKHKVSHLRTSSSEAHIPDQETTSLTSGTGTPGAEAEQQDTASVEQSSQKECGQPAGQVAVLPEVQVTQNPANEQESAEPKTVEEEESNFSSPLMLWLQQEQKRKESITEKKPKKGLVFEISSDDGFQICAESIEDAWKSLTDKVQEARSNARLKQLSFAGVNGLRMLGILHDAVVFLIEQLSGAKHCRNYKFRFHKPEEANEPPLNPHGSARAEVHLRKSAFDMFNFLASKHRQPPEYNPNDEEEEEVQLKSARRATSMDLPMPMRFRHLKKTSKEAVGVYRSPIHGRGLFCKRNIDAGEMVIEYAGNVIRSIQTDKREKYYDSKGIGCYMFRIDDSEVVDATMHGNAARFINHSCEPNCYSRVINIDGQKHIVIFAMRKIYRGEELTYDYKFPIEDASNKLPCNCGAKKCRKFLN", "assay": "qHTS Fluorescence Polarization Assay for Inhibitors of MLL CXXC domain - DNA interaction", "conditions": "MLL-CXXC / FITC-HOXA9 DNA fluorescence polarization; series mostly up to 115 µM", "procedure,_shortened": "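Steps: dispense CXXC domain solution (7 uM) → pin compounds or unlabeled HOX-A9 DNA control → 5 min ambient → add FLSN-HOX-A9 solution (50 nM) → spin → 30 min ambient → fluorescence polarization. Tris pH 7.5/NaCl/DTT/BSA buffer.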", "values": [
      {"smiles": "Clc1ccc(C(Cn2ccnc2)OCc2ccsc2Cl)c(Cl)c1", "note": "(stereo unspecified)", "Potency": "inactive"},
      {"smiles": "CCOc1cc(C(=O)O)ccc1OCCOc1ccccc1", "Potency": "inactive"},
      {"smiles": "COc1ccc(NC(=O)CC2C(=O)NC3CCCCC3N2C(=O)c2ccc(F)cc2)cc1", "note": "(stereo unspecified)", "Potency": "inactive"},
      {"smiles": "COc1ccc2cc(S(=O)(=O)Nc3ccccn3)ccc2c1", "Potency": "inactive"},
      {"smiles": "CC(C)(O)c1ccccc1CC[C@H](SCC1(CC(=O)O)CC1)c1cccc(/C=C/c2ccc3ccc(Cl)cc3n2)c1", "Potency": "inactive"},
      {"smiles": "O=C(O)c1ccc(S(=O)(=O)N2CCOCC2)o1", "Potency": "inactive"},
      {"smiles": "COc1ccc(N(CC(=O)Nc2cc(OC)cc(OC)c2)S(=O)(=O)c2c(C)n[nH]c2C)cc1", "Potency": "inactive"},
      {"smiles": "CCOC(=O)c1cccc(NC(=O)C2CCN(c3ncnc4c3nc3n4CCCCC3)CC2)c1", "Potency": "inactive"},
      {"smiles": "C=CC1(C)CC(=O)C2(O)C(C)(O1)C(OC(C)=O)C(O)C1C(C)(C)CCC(O)C12C", "note": "(stereo unspecified)", "Potency": "inactive"},
      {"smiles": "CC(=O)N(CC(O)CO)c1c(I)c(C(=O)NCC(O)CO)c(I)c(C(=O)NCC(O)CO)c1I", "note": "(stereo unspecified)", "Potency": "inactive"},
      {"smiles": "COc1ccc(CN2CCCC(N3CCc4ccccc4C3)C2)c(O)c1", "note": "(stereo unspecified)", "Potency": "inactive"},
      {"smiles": "CCCOc1ccc(-c2c(C(=O)N/N=C/c3ccco3)nnn2-c2nonc2N)cc1", "Potency": "inactive"},
      {"smiles": "Cc1cc(-c2nnc(SCC(=O)Nc3ccc(S(N)(=O)=O)cc3)n2N)n[nH]1", "Potency": "inactive"},
      {"smiles": "CCc1ccccc1NC(=S)Nc1cc(OC)c(NC(=O)C(C)C)cc1OC", "Potency": "inactive"},
      {"smiles": "NC(=O)c1cc(S(=O)(=O)N2CCCC2)ccc1OCc1ccc(F)cc1", "Potency": "inactive"},
      {"smiles": "Cc1cccc(N(C)C(=O)CN2C(=O)COc3ccc(S(=O)(=O)N4CCCCCC4)cc32)c1", "Potency": "inactive"},
      {"smiles": "Cc1nn(C(C)(C)C)c(OC(=O)CC(C)C)c1S(=O)(=O)c1ccccc1", "Potency": "inactive"},
      {"smiles": "O=C(Nc1ncc([N+](=O)[O-])s1)C1COc2ccccc2O1", "note": "(stereo unspecified)", "Potency": "inactive"},
      {"smiles": "O=C(c1cccc(Br)c1)N1CCN(C2=NS(=O)(=O)c3ccccc32)CC1", "Potency": "inactive"},
      {"smiles": "COc1cc2c(cc1OC)[C@@H](Cc1cc(OC)c(OC)c(OC)c1)[N+](C)(CCCOC(=O)CC/C=C/CCC(=O)OCCC[N+]1(C)CCc3cc(OC)c(OC)cc3[C@H]1Cc1cc(OC)c(OC)c(OC)c1)CC2", "note": "(stereo partly specified)", "Potency": "inactive"},
      {"smiles": "CCC1CCCCN1C(=S)Nc1ccc(S(=O)(=O)Nc2ncccn2)cc1", "note": "(stereo unspecified)", "Potency": "inactive"},
      {"smiles": "COc1ccccc1CCNC(=O)c1c(C)nn(CC(C)C)c1Cl", "Potency": "inactive"},
      {"smiles": "Cc1cc(C)n2nc(CNS(=O)(=O)c3c(F)c(F)c(F)c(F)c3F)nc2n1", "Potency": "inactive"},
      {"smiles": "CC(=O)N[C@@H](C)C(=O)N1CCC(n2nccc2NC(=O)CCCc2ccccc2)CC1", "Potency": "inactive"},
      {"smiles": "Cc1csc(NC(=O)CSc2nc(=O)cc(N)n2-c2ccc(F)cc2)n1", "Potency": "inactive"},
      {"smiles": "O=C(O)c1ccccc1C(=O)NC1=NN(c2ccccc2)CC1", "Potency": "inactive"},
      {"smiles": "CC(=O)N(C)c1ccc(NC(=O)Nc2cccc3ccccc23)cc1", "Potency": "inactive"},
      {"smiles": "CSc1ccccc1OCc1cc(C(=O)N2C[C@H]3CC[C@H]2C3)no1", "Potency": "inactive"},
      {"smiles": "COc1ccccc1C(=O)NC(CCSC)C(=O)NNC(=O)c1csc(N2CCOCC2)n1", "note": "(stereo unspecified)", "Potency": "inactive"},
      {"smiles": "CC(=O)c1ccc(OCC(O)CN2CCN(S(=O)(=O)c3cccc(Br)c3)CC2)cc1", "note": "(stereo unspecified)", "Potency": "inactive"},
      {"smiles": "CC(C)c1ccc(C2C(C(=O)c3ccco3)=C(O)C(=O)N2CC2CCCO2)cc1", "note": "(stereo unspecified)", "Potency": "inactive"},
      {"smiles": "Cc1ccc(CN(C)Cc2cc(=O)oc3cc(C)c(Cl)cc23)cc1", "Potency": "inactive"},
      {"smiles": "O=C(CCS(=O)(=O)c1ccc2c(c1)NC(=O)CS2)NCc1ccccc1Cl", "Potency": "inactive"},
      {"smiles": "COCCC(=O)N1CCC(Oc2ccc(C(=O)NCc3ccon3)cc2)CC1", "Potency": "inactive"},
      {"smiles": "Cc1cc(C)c2nc(N3CCC(C(=O)NCCN4CCOCC4)CC3)sc2c1", "Potency": "inactive"},
      {"smiles": "Cc1ccc(C(=O)NCC(=O)OCc2nnc(-c3ccccc3)o2)cc1", "Potency": "inactive"},
      {"smiles": "O=C(N/N=C/c1cccnc1)c1ccc(NC(=O)c2ccc(F)cc2)cc1", "Potency": "inactive"},
      {"smiles": "O=S(=O)(NC1CCCCC1N1CCN(c2ccccc2F)CC1)c1ccccc1", "note": "(stereo unspecified)", "Potency": "inactive"},
      {"smiles": "COc1cc(/C=C2/C(=O)NN(c3ccc(F)cc3)C2=O)cc([N+](=O)[O-])c1O", "Potency": "20 µM (active)"},
      {"smiles": "O=C(NCCCN1CCCCC1)C1CC(=O)N(CCc2ccccc2)C1", "note": "(stereo unspecified)", "Potency": "inactive"},
      {"smiles": "COc1ccccc1N1CCN(C(=O)c2cc(=O)c3cc(C)ccc3o2)CC1", "Potency": "inactive"},
      {"smiles": "CCc1nc2nc(C)c(NS(=O)(=O)c3ccc4c(c3)CCCC4)c(=O)n2[nH]1", "Potency": "inactive"},
      {"smiles": "COc1ccc(CNS(=O)(=O)c2ccc(NC(=O)N3CCCCC3)cc2)cc1", "Potency": "inactive"},
      {"smiles": "COc1cccc(CNC(=O)COc2cc(O)c3c(c2)OC(C)(C)CC3=O)c1", "Potency": "inactive"},
      {"smiles": "O=C(Nc1cccc(-n2cnnn2)c1)c1cccnc1", "Potency": "inactive"},
      {"smiles": "CCN1C(=NCC(C)C)N[C@@H](CCc2ccccc2)[C@H](C(=O)NCC(C)C)[C@H]1C", "Potency": "inactive"},
      {"smiles": "S=C(NCCC1=CCCCC1)Nc1ccccc1", "Potency": "inactive"},
      {"smiles": "CC1CCC(NS(=O)(=O)c2ccc3c(c2)CC(=O)N3)CC1", "note": "(stereo unspecified)", "Potency": "inactive"},
      {"smiles": "COCC1CCN(C(=O)C2CCC(=O)N(CC3CCCCC3)C2)CC1", "note": "(stereo unspecified)", "Potency": "inactive"},
      {"smiles": "O=C(Cc1ccc(Cl)cc1)NC(=S)Nc1ccccc1O", "Potency": "inactive"},
      {"smiles": "CS(=O)(=O)N(CC(=O)Nc1ccc(F)cc1)C1CCCCC1", "Potency": "inactive"},
      {"smiles": "Cc1cccc(OCC(O)CN2CCN(S(=O)(=O)c3ccc(C)cc3C)CC2)c1", "note": "(stereo unspecified)", "Potency": "inactive"},
      {"smiles": "CCN(CC)c1ccc(C(=O)Nn2c(C)nc3ccccc3c2=O)cc1", "Potency": "inactive"},
      {"smiles": "O=C1C2CCCN2C(=O)N1CCCCN1CCN(c2cccc(C(F)(F)F)c2)CC1", "note": "(stereo unspecified)", "Potency": "inactive"},
      {"smiles": "C[C@]12CC[C@@H]3c4ccc(O)cc4C[C@@H](CCCCCCCCCS(=O)CCCC(F)(F)C(F)(F)F)C3[C@@H]1CC[C@@H]2O", "note": "(stereo partly specified)", "Potency": "inactive"},
      {"smiles": "CCC(C)(C)n1nnnc1C(c1ccc(OC)c(OC)c1)N1CCN(C(=O)c2ccco2)CC1", "note": "(stereo unspecified)", "Potency": "inactive"},
      {"smiles": "CC(C)c1ccc(/C=C2\\NC(=O)NC2=O)cc1", "Potency": "inactive"},
      {"smiles": "CN1C(=O)[C@H]2[C@@H](C3CC3)N3C(=O)CN(Cc4ccccc4)C(=O)[C@@]3(C)[C@H]2C1=O", "Potency": "inactive"},
      {"smiles": "CCn1nc(C)c(CNC(=O)C2CCC(=O)N(Cc3cccc(F)c3)C2)c1C", "note": "(stereo unspecified)", "Potency": "inactive"},
      {"smiles": "O=S1(=O)CCO[C@H]2Cc3ccccc3[C@H]2N1Cc1ccccc1", "Potency": "inactive"},
      {"smiles": "Cc1ccc(-c2noc(CNC(=O)c3ccoc3C)n2)cc1", "Potency": "inactive"},
      {"smiles": "O=C(CN1CCC(NC(=O)C2CC2)CC1)Nc1ccccc1[N+](=O)[O-]", "Potency": "inactive"},
      {"smiles": "CC(C)NC(=O)C(c1ccc(F)cc1)N(C(=O)CCC(=O)Nc1ccccn1)c1ccccc1F", "note": "(stereo unspecified)", "Potency": "inactive"},
      {"smiles": "COc1ccc(OCCn2ccnc2C)cc1", "Potency": "inactive"},
      {"smiles": "CC(C)CNC(=O)C(=O)NCC(c1ccc2c(c1)OCO2)N1CCOCC1", "note": "(stereo unspecified)", "Potency": "inactive"},
      {"smiles": "C/C=C/C=N/NC(=O)c1ccncc1", "Potency": "inactive"},
      {"smiles": "CCN1C(=S)N[C@@H](CCc2ccccc2)[C@H](C(=O)OC)[C@H]1C", "Potency": "inactive"},
      {"smiles": "CC(=O)NC(Cc1c[nH]c2ccccc12)C(=O)NCCc1ccccc1", "note": "(stereo unspecified)", "Potency": "inactive"},
      {"smiles": "COC(=O)c1cc(S(=O)(=O)Nc2ccc(C)c(F)c2)c[nH]1", "Potency": "inactive"},
      {"smiles": "C[C@H](NC(=O)C1CC(=O)N(c2ccc3c(c2)OCCO3)C1)C(=O)N1CCC(C(=O)O)CC1", "note": "(stereo partly specified)", "Potency": "inactive"},
      {"smiles": "COc1cc([N+](=O)[O-])cc([N+](=O)[O-])c1NC(=O)N1CCOCC1", "Potency": "inactive"},
      {"smiles": "Cc1ccc(S(=O)(=O)NCCCn2ccnc2)cc1C(=O)NC(C)C", "Potency": "inactive"},
      {"smiles": "Cc1c(S(=O)(=O)N2CC(C)CC(C)C2)c(=O)n(C)c(=O)n1C", "note": "(stereo unspecified)", "Potency": "inactive"},
      {"smiles": "O=C(COc1ccc(Cl)cc1)Nc1ccc2c(c1)OCO2", "Potency": "inactive"},
      {"smiles": "Cc1cc(N=Nc2ccc3ccccc3c2)ccc1O", "Potency": "inactive"},
      {"smiles": "CCOC(=O)[C@@H]1[C@H]2COc3ccc(Br)cc3[C@H]2N2C(=O)N(c3ccc(Cl)cc3)C(=O)[C@@]12C", "Potency": "inactive"}
    ]}
  ]
}
